Data as given in PubChem BioAssay (NCATS).
Activity calls are given as the source filed them. The call rests on the fitted dose curve; in most records, active means well fitted curve in the direction sought with a large enough effect; inconclusive means small, poorly fitted or top-dose-only effect, or another doubt; inactive means no such curve, though single readings can be large or run the other way.

Assay: Cellular Toxicity (caspase-3) MRC-5 (AID 659);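 further: cells exposed to compound for 16 h at 37 °C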
Conditions: MRC-5 cells, luminescence, normalized: DMSO 0%, 10 µM staurosporine 100%; series mostly up to 91.7 µM; caspase-3 activation: at the top concentration
Text: NIH Chemical Genomics Center [NCGC]
NIH Molecular Libraries Screening Centers Network [MLSCN]
National Institutes of Environmental Health Sciences [NIEHS]
National Toxicology Program [NTP]
We have developed a 1536-well cell-based assay for quantitative high throughput screening (qHTS) against a number of cell lines to determine in vitro caspase 3/7 activity of small molecules. This particular assay uses the MRC-5 cell line which is derived from human normal lung fibroblasts.
NCGC Assay Protocol Summary:
The Caspase-Glo 3/7 assay (Promega) is a homogeneous method to measure caspase-3 and caspase-7 activities in cultured cells. The quantitation of caspase 3/7 activity is based on the cleavage of a peptide-aminoluciferin substrate. After caspase cleaves the substrate the free aminoluciferin is liberated and serves as the substrate of luciferase, which generates the light. The luminescent signal is proportional to amount of caspase 3/7 activity present.
Using the Caspase-Glo 3/7 assay, the amount of caspase 3/7 activity was measured in the MRC-5 line with complete culture medium following compound treatment for 16 hours. The assay was performed in opaque white 1536-well plates. In the screen, tamoxifen and staurosporine were used as positive controls. Library compounds were measured for their ability to cause the activation of caspase 3/7 in the cell line, as reflected by an increase in luminescence signal, in a concentration-dependent manner. Data were normalized to the controls for basal activity (DMSO only) and 100% stimulation (10 uM staurosporine). AC50 values were determined from concentration-response data modeled with the standard Hill equation.
qHTS protocol for caspase 3/7 assay in MRC-5 cells
[Step] [Parameter] [Value] [Description]
1. Reagent; 5 uL; 1500 MRC-5 cells/well
2. Time; 5 hr; 37 °C incubation
4. Controls; 23 nL; Tamoxifen 0.23 uM to 100 uM & staurosporine 1.4 pM to 100 uM
5. Time; 16 hr; 37 °C incubation
6. Reagent; 5 uL; Caspase-Glo 3/7 reagent
7. Time; 1 hr; Room Temperature
8. Detection; Luminescence; Viewlux plate reader
Keywords: caspase 3/7, apoptosis, MRC-5 cell line, luminescence, NTPHTS, NTPHTS_NCGC, NIEHS, EPA, DSSTox, MLSMR, MLSCN, NIH Roadmap, qHTS, NCGC

SMILES | caspase-3 activation
O=[N+]([O-])c1ccc2nc[nH]c2c1 | 0.788% (inactive)
C=Cc1ccccc1C=C | -0.79% (inactive)
Cc1c(C(=O)O)cccc1[N+](=O)[O-] | 0.67% (inactive)
CCOCC(=O)O | 0.28% (inactive)
CCCC(Cl)CCCC(Cl)CCC(Cl)CCC(Cl)CCC(Cl)CCCC(Cl)CCC (stereo not given) | 0.794% (inactive)
CC(N)CN (stereo not given) | 0.214% (inactive)
c1ccc2c(c1)ccc1ncccc12 | 0.0408% (inactive)
Cc1ccc([N+](=O)[O-])c(N)c1 | 2.48% (inactive)
CC(=O)c1cccc([N+](=O)[O-])c1 | 2.47% (inactive)
FC(F)(F)c1ccccc1Cl | 0.256% (inactive)
CC1CCCO1 (stereo not given) | -1.88% (inactive)
ClC/C=C/CCl | -0.564% (inactive)
CCCCN(CCO)CCCC | -0.905% (inactive)
CCOC(=O)OCC | -2.35% (inactive)
c1ccc2c(c1)Oc1ccccc1S2 | 0.335% (inactive)
CCOc1ccccc1N | -0.862% (inactive)
Cc1ccc2ncccc2c1 | 0.753% (inactive)
CCC(C)(C)OC | 0.436% (inactive)
CCCCCCCCN | 0.472% (inactive)
CCCCC(CC)C(=O)O (stereo not given) | -2.53% (inactive)

SMILES | caspase-3 activation
CCOC(=O)C(C)C(C)=O (stereo not given) | 1.11% (inactive)
Cc1ccc(CO)cc1 | 0.221% (inactive)
C=C(C)C(=O)OCC(C)O (stereo not given) | -0.28% (inactive)
CCOCCO | -0.0944% (inactive)
Cc1ccccc1C(N)=O | 2.56% (inactive)
Cc1ccccc1Br | 1.65% (inactive)
C1CCCC1 | 1.37% (inactive)
C/C(C=O)=C/c1ccccc1 | -0.0116% (inactive)
Cc1cc(C)cc([N+](=O)[O-])c1 | 1.59% (inactive)
CCCCC(CC)CNCC(CC)CCCC (stereo not given) | -1.43% (inactive)
ICCc1ccccc1 | -3.04% (inactive)
C/C=C1\CC2C=CC1C2 (stereo not given) | 0.0514% (inactive)
CC(=O)c1nccs1 | -0.033% (inactive)
Nc1nc(CC(=O)O)cs1 | 0.135% (inactive)
CC(C)Nc1ccccc1 | -1.16% (inactive)
Clc1ccccn1 | -1.2% (inactive)
FC(F)(F)c1cccc(Cl)c1 | -1.77% (inactive)
CC(=O)Nc1ccc(C)cc1 | 0.869% (inactive)
C=C(C)C(N)=O | -3.53% (inactive)
Cc1c(N)cccc1[N+](=O)[O-] | -0.0632% (inactive)
